# Measured values: the antibiotic and cytotoxicity screens of Wong et al. (2023)
# The campaign covered roughly 39,000 compounds. About 3,300 (8.5%) were called active. The entries come from a sample that favours actives as a whole.
# System: HepG2
# Assay: cytotoxicity call (relative viability < 0.9)
# Conditions: 10 µM
row,Compound,cytotoxicity call
1,C[C@H](CO)N1C[C@H](C)[C@H](CN(C)Cc2ccc(C(=O)O)cc2)Oc2c(NC(=O)Nc3ccc(C(F)(F)F)cc3)cccc2C1=O,inactive
2,C[C@@H]1CN([C@H](C)CO)C(=O)Cc2cc(NS(=O)(=O)c3cn(C)cn3)ccc2O[C@@H]1CN(C)C(=O)NC1CCCCC1,inactive
3,C[C@@H]1CN([C@@H](C)CO)C(=O)c2cccc(NS(=O)(=O)c3ccc(F)cc3)c2O[C@H]1CN(C)CC1CC1,inactive
4,C[C@@H]1CCCCO[C@H](CN(C)Cc2ccncc2)[C@@H](C)CN([C@H](C)CO)C(=O)c2cc(NC(=O)C3CCCCC3)ccc2O1,inactive
5,Cc1noc(C)c1NC(=O)Nc1ccc2c(c1)C(=O)N([C@H](C)CO)C[C@H](C)[C@H](CN(C)Cc1ccc(C(=O)Nc3ccccc3N)cc1)OCCCC[C@@H](C)O2,inactive
6,COc1ccc([C@H]([C@H](Cc2ccccc2)OC(C)=O)N(CC#C[C@@H](O[Si](c2ccccc2)(c2ccccc2)C(C)(C)C)c2ccccc2)[C@@H](Cc2ccccc2)C(OC)OC)cc1,inactive
7,Nc1nc2nc[nH]c2c(=O)[nH]1,inactive
8,C[C@H]1CCCCO[C@H](CN(C)Cc2ccc(Cl)c(Cl)c2)[C@@H](C)CN([C@@H](C)CO)C(=O)c2cc(NC(=O)Nc3cccc4ccccc34)ccc2O1,inactive
9,Cc1noc(C)c1S(=O)(=O)Nc1cccc2c1O[C@@H](CN(C)S(C)(=O)=O)[C@@H](C)CN([C@@H](C)CO)C2=O,active
10,CCCC[C@@H](C)/C=C(C)/C=C(\C)C(=O)NC1=C[C@@](O)(/C=C/C=C/C=C/C(=O)NC2C(=O)CCC2=O)[C@@H]2O[C@@H]2C1=O,active
11,COc1ccc(NC(=O)N(C)C[C@@H]2Oc3c(NC(=O)C4CCOCC4)cccc3C(=O)N([C@H](C)CO)C[C@@H]2C)cc1,inactive
12,CC[C@@H](Sc1n[nH]c(=O)[nH]c1=O)C(=O)O,inactive
13,Cc1noc(C)c1S(=O)(=O)Nc1ccc2c(c1)C(=O)N([C@H](C)CO)C[C@H](C)[C@@H](CN(C)C(=O)NC1CCCCC1)O2,inactive
14,CC(C)CC#Cc1ccc2c(c1)O[C@@H](CN(C)S(=O)(=O)c1ccc(F)cc1)[C@@H](C)CN([C@H](C)CO)S2(=O)=O,inactive
15,C[C@H](CO)N1C[C@H](C)[C@@H](CN(C)C(=O)NC2CCCCC2)Oc2c(NS(=O)(=O)c3cn(C)cn3)cccc2C1=O,inactive
16,COc1ccc(C(=O)C=Cc2ccccc2)cc1,active
17,C[C@@H]1CN([C@@H](C)CO)C(=O)c2cc(NC(=O)Nc3ccc4c(c3)OCO4)ccc2O[C@@H](C)CCCCO[C@@H]1CN(C)Cc1ccc2c(c1)OCO2,inactive
18,COc1ccc2c3c([nH]c2c1)[C@@H](CO)N(Cc1ccc(cc1)Cl)C[C@]13CN(CCc2ccccc2)C1,active
19,CC(C)(C)c1nc(-c2cccc(NS(=O)(=O)c3c(F)cccc3F)c2F)c(-c2ccnc(N)n2)s1,inactive
20,C[C@@H]1CCCCO[C@H](CN(C)CC2CCCCC2)[C@H](C)CN([C@H](C)CO)C(=O)c2cc(NC(=O)NC3CCCCC3)ccc2O1,active

row,Compound,cytotoxicity call
1,O=C(C[C@H]1C=C[C@H](NC(=O)CN2CCOCC2)[C@@H](CO)O1)NCCc1ccccc1,inactive
2,CCCNc1nc(Nc2ccc(C#N)cc2)ncc1C#CCCCNC(=O)[C@H](C)N(C)C(=O)/C=C/CN(C)C,active
3,O=C(C[C@H]1C=C[C@@H](NS(=O)(=O)c2ccccc2)[C@H](CO)O1)NCc1ccncn1,inactive
4,CC(C)NC(=O)N(C)C[C@H]1Oc2ccc(NC(=O)CCN3CCOCC3)cc2CC(=O)N([C@@H](C)CO)C[C@H]1C,inactive
5,COc1ccc(S(=O)(=O)N(C)C[C@@H]2Oc3ccc(NS(=O)(=O)c4cccs4)cc3C(=O)N([C@H](C)CO)C[C@H]2C)cc1,inactive
6,O=C(C[C@@H]1C[C@H]2c3cc(NC(=O)c4cccnc4)ccc3O[C@H]2[C@@H](CO)O1)NCc1cc(F)ccc1F,inactive
7,C[C@@H]1CN([C@@H](C)CO)S(=O)(=O)c2ccc(C#CCN(C)C)cc2O[C@H]1CN(C)Cc1ccccc1F,inactive
8,C/C=C1\NC(=O)[C@H]2CSSCC/C=C/[C@H](CC(=O)N[C@H](C(C)C)C(=O)N2)OC(=O)[C@H](C(C)C)NC1=O,active
9,Cc1noc(C)c1NC(=O)Nc1ccc2c(c1)C(=O)N([C@@H](C)CO)C[C@H](C)[C@@H](CN(C)Cc1ccccc1)OCCCC[C@H](C)O2,inactive
10,Cc1ccc(S(=O)(=O)N(C)C[C@@H]2Oc3ccc(NC(=O)C4CC4)cc3C(=O)N([C@H](C)CO)C[C@@H]2C)cc1,inactive
11,C[C@@H]1CN([C@@H](C)CO)C(=O)c2cccc(NC(=O)C3CCOCC3)c2O[C@H]1CN(C)Cc1ccccc1,inactive
12,C[C@H](CO)N1C[C@H](C)[C@H](CN(C)C(=O)Nc2ccc(F)cc2)OCCCC[C@H](C)Oc2ccc(NC(=O)CCCN(C)C)cc2C1=O,inactive
13,Cc1c(C(=O)Nc2ccc3ccccc3c2)oc2ccccc12,active
14,C[C@@H]1CN([C@H](C)CO)C(=O)c2cc(NC(=O)Nc3ccc(C(F)(F)F)cc3)ccc2O[C@@H](C)CCCCO[C@H]1CN(C)C(=O)C1CCCCC1,inactive
15,C[C@@H]1CCCCO[C@H](CN(C)C(=O)C2CCCCC2)[C@H](C)CN([C@@H](C)CO)C(=O)c2cc(NS(=O)(=O)c3ccc(Cl)cc3)ccc2O1,inactive
16,C[C@@H]1CCCCO[C@@H](CN(C)Cc2ccc(C(F)(F)F)cc2)[C@H](C)CN([C@H](C)CO)C(=O)c2cc(NC(=O)CCCN(C)C)ccc2O1,inactive
17,CC1OC(OC2C(O)CC(OC3C(O)CC(OC4CCC5(C)C(CCC6C5CC(O)C5(C)C(C7=CC(=O)OC7)CCC65O)C4)OC3C)OC2C)CC(O)C1O (stereo not drawn),active
18,C[C@H](CO)N1C[C@H](C)[C@@H](CN(C)C(=O)CN(C)C)Oc2cc(C#Cc3ccc(F)cc3)ccc2S1(=O)=O,inactive
19,COc1cccc(-c2ccc3c(c2)O[C@@H](CN(C)C(=O)C2CCOCC2)[C@H](C)CN([C@@H](C)CO)S3(=O)=O)c1,inactive
20,CCCNC(=O)N1C[C@@H](O)COC[C@H]2O[C@@H](CC(=O)N3CCOCC3)CC[C@@H]21,inactive

row,Compound,cytotoxicity call
1,C[C@@H]1CN([C@H](C)CO)C(=O)c2ccccc2-c2ccccc2CO[C@H]1CN(C)C(=O)Nc1cccc(Cl)c1Cl,inactive
2,C[C@@H]1CN([C@@H](C)CO)S(=O)(=O)c2ccc(-c3cccnc3)cc2O[C@@H]1CN(C)C(=O)c1ccc2c(c1)OCO2,inactive
3,C[C@@](N)(C(=O)O)c1ccc(-c2nn[nH]n2)cc1,inactive
4,Cc1cc(C2(c3cc(C)c(N)c(C)c3)CCCCC2)cc(C)c1N,active
5,COc1ccc(CN2C[C@@H](C)[C@H](OC)CN(C)C(=O)c3ccc(NC(=O)c4nc5ccccc5s4)cc3OC[C@H]2C)cc1,inactive
6,C[C@@H]1CCCCO[C@@H](CN(C)Cc2ccc(Cl)c(Cl)c2)[C@H](C)CN([C@H](C)CO)C(=O)c2cc(NC(=O)NC3CCCCC3)ccc2O1,inactive
7,C[C@@H]1CCCCO[C@H](CN(C)S(=O)(=O)c2ccc(F)cc2)[C@@H](C)CN([C@@H](C)CO)C(=O)c2cc(NC(=O)Nc3cccc4ccccc34)ccc2O1,inactive
8,Cc1ccc(S(=O)(=O)Nc2ccc3c(c2)C(=O)N([C@H](C)CO)C[C@H](C)[C@H](CN(C)Cc2ccc(Cl)c(Cl)c2)OCCCC[C@@H](C)O3)cc1,active
9,COc1ccc2c3c(n(c2c1)C)[C@@H](CO)N(Cc1cc(cc(c1)OC)OC)C[C@]13CCN(CC1)S(=O)(=O)c1cn(cn1)C,inactive
10,C[C@H](CO)N1C[C@H](C)[C@@H](CN(C)C(=O)Nc2cccc3ccccc23)Oc2ccc(NS(=O)(=O)c3ccc(Cl)cc3)cc2CC1=O,inactive
11,C[C@@H]1CN([C@@H](C)CO)C(=O)Cc2cc(NS(C)(=O)=O)ccc2O[C@@H]1CN(C)S(=O)(=O)c1cccs1,inactive
12,C[C@H](CO)N1C[C@H](C)[C@@H](CN(C)C(=O)Nc2ccc(C(F)(F)F)cc2)Oc2ccc(NS(C)(=O)=O)cc2C1=O,inactive
13,COc1ccc(CN(C)C[C@H]2OCCCC[C@@H](C)Oc3ccc(NC(=O)c4ccncc4)cc3C(=O)N([C@H](C)CO)C[C@@H]2C)cc1,inactive
14,Cc1ccc(S(=O)(=O)N(C)C[C@@H]2Oc3ccc(NC(=O)CCCN(C)C)cc3CC(=O)N([C@H](C)CO)C[C@H]2C)cc1,inactive
15,COc1ccc(NC(=O)N(C)C[C@H]2OCCCC[C@@H](C)Oc3ccc(NS(=O)(=O)c4ccccc4)cc3C(=O)N([C@@H](C)CO)C[C@H]2C)cc1,inactive
16,CO[C@@H]1CN(C)C(=O)c2cc(NS(C)(=O)=O)ccc2OC[C@H](C)N(C(=O)CN(C)C)C[C@@H]1C,inactive
17,COc1cc(N2CCC(N3CCN(C)CC3)CC2)ccc1Nc1ncc(Cl)c(Nc2ccccc2S(=O)(=O)C(C)C)n1,active
18,CCS(=O)(=O)Nc1ccc2c(c1)C(=O)N(C)[C@@H]1CC[C@H](CC(=O)NCc3ccc(OC)cc3)O[C@@H]1CO2,inactive
19,O=C(C[C@H]1CC[C@H]2[C@@H](COC[C@@H](O)CN2Cc2cc(F)ccc2F)O1)N[C@H]1CCN(Cc2ccccc2)C1,active
20,CC(C)c1ccccc1OC[C@@H](O)CN,inactive
